Bioassay records: PubChem, several laboratories
NPR1 activator: GC-A (human) enzyme activation. P16066. HEK293 GC-A cells, cGMP TR-FRET, EC30 ANP; 0% at EC30 ANP, 100% saturating ANP. activation, % at 10 µM. actives 0.14% (n = 370,000); in the data active = activation above about 40%
ADAM10 inh: inhibits human ADAM10; O14672; recombinant ADAM10, EDANS/DABCYL FRET peptide cleavage, 3 h; inhibition, % at 7 µM; actives 0.62% (n = 370,000); AID 720582;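 active = inhibition above a per-campaign cutoff equal to the mean of compounds falling between control-based bounds plus 3 SD, cut at about 20% in these data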;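 note: 0% = DMSO wells while the 100% control is not disclosed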
NPR2 activator: GC-B (human) receptor activation | actives 0.11% (n = 370,000) | HEK293-GC-B cells, CNP EC30, cGMP TR-FRET; 0% at EC30 CNP, 100% saturating CNP | activation, % at 10 µM | AID 1920062 | P20594;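 active = activation at 10 µM reaching about 35% in either raw or pattern-adjusted values, limit read from the data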
Target sequence (P20594 whole entry, looked up): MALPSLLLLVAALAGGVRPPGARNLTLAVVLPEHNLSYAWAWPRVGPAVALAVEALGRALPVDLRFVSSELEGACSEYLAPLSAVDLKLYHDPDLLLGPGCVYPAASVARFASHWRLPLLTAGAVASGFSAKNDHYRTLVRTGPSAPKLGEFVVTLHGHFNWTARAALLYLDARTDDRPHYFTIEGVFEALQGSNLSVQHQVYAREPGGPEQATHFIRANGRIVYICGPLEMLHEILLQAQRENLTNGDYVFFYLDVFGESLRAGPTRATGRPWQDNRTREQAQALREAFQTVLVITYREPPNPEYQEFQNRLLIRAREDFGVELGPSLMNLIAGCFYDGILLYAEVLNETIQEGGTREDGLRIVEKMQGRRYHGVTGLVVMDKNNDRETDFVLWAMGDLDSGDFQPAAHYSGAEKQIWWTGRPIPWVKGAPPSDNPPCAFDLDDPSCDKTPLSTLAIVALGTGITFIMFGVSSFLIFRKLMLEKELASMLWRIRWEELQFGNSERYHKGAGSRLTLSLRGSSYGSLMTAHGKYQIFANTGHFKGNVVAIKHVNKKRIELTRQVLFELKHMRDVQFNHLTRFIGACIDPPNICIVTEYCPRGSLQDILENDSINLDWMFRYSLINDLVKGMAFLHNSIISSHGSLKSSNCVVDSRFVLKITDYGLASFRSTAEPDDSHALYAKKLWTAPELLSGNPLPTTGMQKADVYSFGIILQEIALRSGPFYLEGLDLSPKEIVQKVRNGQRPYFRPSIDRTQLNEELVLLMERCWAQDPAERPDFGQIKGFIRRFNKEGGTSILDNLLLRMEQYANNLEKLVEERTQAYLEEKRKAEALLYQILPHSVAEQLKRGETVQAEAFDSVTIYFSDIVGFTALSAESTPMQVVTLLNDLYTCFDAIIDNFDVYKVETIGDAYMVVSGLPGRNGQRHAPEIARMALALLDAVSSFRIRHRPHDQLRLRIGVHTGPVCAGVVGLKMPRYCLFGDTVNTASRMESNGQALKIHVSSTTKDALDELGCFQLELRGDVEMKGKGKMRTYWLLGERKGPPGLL
ADAM17 inh: ADAM17 inhibition, QFRET primary screen; P78536; recombinant ADAM17, EDANS/DABCYL FRET peptide cleavage; inhibition, % at 6.95 µM; actives 0.83% (n = 370,000); AID 720648;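 active = inhibition above the mean of compounds lying between control limits plus 3 SD, set per campaign, cut at about 8.5% in these data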;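 note: 0% = DMSO-only wells as the low control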
ADAM10 confirm: human ADAM10 inhibition, confirmation; shares compounds with ADAM10 inh; ADAM10 QFRET peptide cleavage, EDANS fluorescence; inhibition, % at 6.95 µM; actives 1% (n = 2,100); AID 743208;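 active = inhibition above about 20% chosen separately for each screening run, limit read from the data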;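 note: 0% = DMSO wells and 100% = marimastat wells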
ADAM17 counter: ADAM17 inhibition, counter-screen for ADAM10 exosite hits; inhibition, % at 6.95 µM; ADAM17 QFRET peptide cleavage, EDANS fluorescence; shares compounds with ADAM10 inh; actives 0.5% (n = 2,100);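 active = mean triplicate inhibition above the solvent-only control wells' mean plus 3 SD, cut at about 12% in these data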;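 note: 0% = DMSO wells and 100% = marimastat wells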
Active calls of the source: *; . = no result given. Rows were chosen to be rich in hits. Some 1.3% of all compounds tested hit in one or more screens of this group.

SMILES	NPR1 activator	ADAM10 inh	NPR2 activator	ADAM17 inh	ADAM10 confirm	ADAM17 counter
Cc1ccccc1-c1noc(-c2ccc(Cl)cc2)n1	-1	5	-1	0	.	.
Cn1c(N)c(C(=O)COC(=O)c2cc(-c3ccco3)nc3ccccc23)c(=O)n(C)c1=O	-2	-16	3	4	.	.
N#Cc1cccc(-c2csc(C(O)(c3ccccc3)C(F)(F)F)n2)c1 (centres undefined)	-9	20*	-5	8	4	1
Clc1ccc(C2[C@H]3CN(Cc4ccc(-c5ccccc5)cc4)[C@H](c4ccccc4)C34CC2(c2ccccc2)C4)cn1 (some centres undefined)	-5	3	-7	1	.	.
Nc1cc([N+](=O)[O-])cc2oc(-c3ccccc3)cc12	5	25*	-8	5	2	2
CN(Cc1ccccc1)C(=O)c1ccc(NC(=O)Cc2ccc(NC(=O)C3CCN(C(=O)C4CC4)CC3)cc2)cc1	4	-4	4	1	.	.
CCC(C)NC(=O)CSc1nnc(-c2cc(OC)c(OC)c(OC)c2)o1 (centres undefined)	-1	0	-6	2	.	.
S=C(Nc1ccc(Cl)cc1)NC1CCCCC1	6	-19	-1	-9	.	.
COCCNC(=O)c1cn(C)c2ccc(S(=O)(=O)N3CCCC3)cc2c1=O	3	5	-5	-5	.	.
FC(F)(F)c1ccccc1NC(=S)OCCN1CCCC12CCC(c1ccccc1)CC2 (centres undefined)	-4	4	-1	5	.	.
Cc1cc(C)c(Cn2cnc(-c3ccc([N+](=O)[O-])cc3)c2)c(C)c1	6	29*	1	-16	4	1
COc1ccccc1-n1cc(-c2ccc([N+](=O)[O-])cc2)[nH]c1=S	-1	27*	-7	8	3	1
CCc1cc(C(=O)Cc2ccc(F)cc2)c(O)cc1O	4	23*	-3	9	2	2
CCOc1ccc(OCCC(=O)OCC(=O)Nc2cc(S(=O)(=O)N3CCOCC3)ccc2C)cc1	-2	68*	0	-3	0	0
COc1ccc(-c2ccc(-c3noc(-c4cccc(OC)c4)n3)c(OC)n2)cc1	-3	39*	-2	-4	73*	42*
O=C(NC(Cc1c[nH]c2ccccc12)C(=O)Nc1ccc(F)c([N+](=O)[O-])c1)c1cccs1 (centres undefined)	-7	20*	0	8	4	2
Cc1ccc(C)c(N2CCN(C3C(=O)Nc4ccccc4-n4nnnc43)CC2)c1 (centres undefined)	-4	-3	2	-2	.	.
Cc1ccc(NC(=O)c2ccc(CSc3nccc(C)n3)cc2)cc1	0	22*	6	-2	3	0
N#Cc1nc(COc2cccc(Cl)c2)oc1NCc1ccncc1	4	-2	-3	1	.	.
COc1ccc2c(c1)OC[C@H]1[C@H]2N2C(=O)CN(Cc3ccccc3)C(=O)[C@@]2(C)[C@H]1c1ccccc1	-6	23*	-3	8	4	1
CCNc1nc(NC(C)C)nc(SCCOC(=O)c2ccccc2)n1	6	14	5	5	.	.
Cc1cc(C)c(NC(=O)COC(=O)C2CCCCC2)c(C)c1	1	-1	4	-1	.	.
OC(c1ccccc1)(c1nc(-c2ccc(Cl)cc2)cs1)C(F)(F)F (centres undefined)	2	23*	-1	8	11	3
Cc1ccc(Sc2ncccc2COC(=O)Nc2ccccc2)cc1	-3	22*	-1	8	6	3
N#Cc1ccc(Cn2ccc3ccc(-c4ccc5ccn(C(=O)C6CC6)c5c4)cc32)cc1	2	-40	5	-10	.	.
SMILES	NPR1 activator	ADAM10 inh	NPR2 activator	ADAM17 inh	ADAM10 confirm	ADAM17 counter
COc1cc(NC(=O)c2cc(-c3ccccc3Cl)on2)cc(OC)c1OC	-2	33*	-7	3	4	1
CCOc1cc(S(=O)(=O)N2CCN(CC)CC2)ccc1Cl	4	1	3	-5	.	.
COc1ccc(Cn2cc(COC(=O)N3CCCC3)nn2)cc1	1	1	11	-1	.	.
Cc1ccc(C(=O)NNC(=S)NC(=O)c2ccccc2)cc1	-3	24*	7	5	1	1
CC(=NNC(=S)Nc1ccccc1Cl)c1ccccn1	4	1	1	2	.	.
O=C(Nc1ccccc1N1CCCC1)c1ccccc1Cl	-8	23*	-2	3	0	0
O=C(O)c1ccc(Nc2ccc([N+](=O)[O-])c3nonc23)cc1	-6	-1	-5	2	.	.
CC(C)Cc1nnc(NC(=O)CCC(=O)N2CC(C)CC(C)C2)s1 (centres undefined)	4	-8	2	-3	.	.
O=C(COc1ccccc1)N1CCN(C(=O)c2cccs2)CC1	-3	9	-3	-1	.	.
COc1ccc(C(=O)O[C@@H]2CCC[C@@]3(C(=O)N(Cc4ccccc4)c4ccccc43)[C@H]2NC(=O)CCc2ccccc2)cc1OC	1	20*	0	8	5	2
ON=C1c2ccccc2-c2ccc(Br)cc21	1	26*	-8	8	2	1
C=CCn1c(C)cc(C(=O)COC(=O)C2CC(=O)N(Cc3ccccc3)C2)c1C (centres undefined)	-1	78*	-3	-2	0	0
Cc1ccc(S(=O)(=O)Nc2ccc3c(c2)C(=O)N([C@@H](C)CO)C[C@@H](C)[C@@H](CN(C)S(=O)(=O)c2ccccc2)OCCCC[C@H](C)O3)cc1	-7	23*	-5	8	7	2
Cc1ccccc1Nc1nc(N)nc(COC(=O)c2cccc(S(=O)(=O)NCc3ccccc3)c2)n1	-3	23*	1	4	2	0
CN1C(=O)Cc2cc(S(=O)(=O)Nc3ccc(N4CCOCC4)cc3)ccc21	-1	28*	5	8	-1	0
CCN1C(=O)[C@H]2[C@@H](c3ccc(OC)cc3)N[C@]3(CCCN(Cc4ccc(C(F)(F)F)cc4)C3=O)[C@H]2C1=O	0	-2	4	-2	.	.
COc1ccc(S(=O)(=O)Nc2cc(OC)c(NC(=O)c3ccco3)cc2OC)cc1	-6	21*	-6	8	1	0
CCOc1ccccc1NC(=O)/C(C#N)=C/c1c(C)nn(-c2ccc(F)cc2)c1Cl	-8	2	-6	0	.	.
